Most compounds without a hit are left out; they make up all but 28% or so of the library.
PLK1 kinase inh: blocks human PLK1 kinase activity; P53350; recombinant PLK1 kinase, TR-FRET peptide phosphorylation; inhibition, % at 10 µM; hit rate 0.53% among 97,000;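 active = inhibition of 50% or more in the single-concentration screen; inactive = inhibition below 50%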;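 also: 0% = DMSO max control and 100% = H-89 dihydrochloride min control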
Target sequence (P53350 whole entry, looked up): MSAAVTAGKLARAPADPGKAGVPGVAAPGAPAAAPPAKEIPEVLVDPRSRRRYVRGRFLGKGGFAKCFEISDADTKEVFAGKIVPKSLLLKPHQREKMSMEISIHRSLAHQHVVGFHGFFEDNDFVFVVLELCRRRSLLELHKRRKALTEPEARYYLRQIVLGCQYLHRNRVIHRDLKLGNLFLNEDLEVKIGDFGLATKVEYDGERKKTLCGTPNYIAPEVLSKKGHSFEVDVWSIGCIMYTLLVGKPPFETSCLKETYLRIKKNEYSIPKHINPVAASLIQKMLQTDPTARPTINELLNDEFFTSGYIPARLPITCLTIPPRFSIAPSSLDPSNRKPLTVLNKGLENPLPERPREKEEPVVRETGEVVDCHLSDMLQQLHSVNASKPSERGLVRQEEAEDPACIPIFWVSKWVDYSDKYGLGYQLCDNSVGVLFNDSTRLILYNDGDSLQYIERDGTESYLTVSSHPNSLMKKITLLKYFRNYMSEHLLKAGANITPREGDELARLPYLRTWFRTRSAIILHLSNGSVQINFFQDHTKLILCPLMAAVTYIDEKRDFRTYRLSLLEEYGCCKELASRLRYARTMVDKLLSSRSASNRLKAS
CYP2C19 act: cytochrome P450 2C19 (human) activation. recombinant CYP2C19, luciferin-H EGE luminescence; hits give high values; 0 = fully inhibited enzyme, 1 = untreated enzyme. activation factor at 5 µM. 96,000 tested, under 10 active. AID 1025;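 active = activation factor of at least 2 at 5 µM in the primary screen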;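 also: 0 = wells with 2.5 mM tranylcypromine and 1 = vehicle-only wells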
CYP2C19 inhib: human CYP2C19 inhibition. CYP2C19 Supersomes, luciferin-H EGE luminescence, 30 min. inhibition, % at 5 µM. hit rate 21% among 96,000. P33261;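 active = CYP2C19 inhibition above a set limit at 5 µM in the primary screen, cut at about 50% in these data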;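 also: plate controls were negative control wells for no effect and 2.5 mM tranylcypromine positive control for full effect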
CYP2C9 act: activators of human CYP2C9 | recombinant CYP2C9, luciferin-H conversion, luminescence; hits give high values; factor 1 = untreated enzyme, 0 = blocked | activation factor at 5 µM | hit rate 1.4% among 96,000;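 active = activation factor of 2 or more for CYP2C9 at a 5 µM dose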;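 also: 0 = sulfaphenazole-blocked wells and 1 = vehicle-only wells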
CYP2C9 inh: inhibitors of human CYP2C9. P11712. CYP2C9 Supersomes, luciferin-H conversion, luminescence. inhibition, % at 5 µM. hit rate 20% among 96,000. AID 777;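 active = blocking of liver enzyme CYP2C9 beyond about 50% at 5 µM, limit read from the data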
PLK1 PBD inh: inhibitors of human Plk1 polo box domain binding; Plk1 PBD phosphopeptide binding, fluorescence polarization; hit rate 0.13% among 97,000; inhibition, %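 (tested at about 20 µM)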; P53350; in the data active = inhibition above about 34%, passing the limit was not always enough
An asterisk follows results filed as active; nt = not tested or not shown.

SMILES	PLK1 kinase inh	CYP2C19 act	CYP2C19 inhib	CYP2C9 act	CYP2C9 inh	PLK1 PBD inh
C=CCOC(=O)C1=C(C)OC(N)=C(C#N)C1c1ccc2c(c1)OCO2 (stereo not drawn)	5	0	100*	0	98*	-11
CSc1ccc(S(=O)(=O)NCCSc2ccccn2)cc1	-5	nt	nt	nt	nt	-15
CCOC(=O)c1c(C)[nH]c(C(=O)COC(=O)C2(C)CC2(Cl)Cl)c1C (stereo not drawn)	6	0.8	24	0	99*	-9
CC1=CC(C)(C)Nc2ccc(OC(=O)CN3C(=O)CCC3=O)cc21	nt	1.1	-6	1.1	-11	nt
CN(Cc1ccco1)C(=O)C(Cc1ccccc1)NS(=O)(=O)c1ccc2c(c1)CCC(=O)N2 (stereo not drawn)	-9	0.4	56*	0.3	71*	-8
Cc1ccc2c(c1)C(c1ccccc1)N(C(=O)c1ccc(Br)o1)CC(=O)N2 (stereo not drawn)	-20	0.6	42	0.3	74*	-13
O=C(NCCCc1ccccc1)c1cnc2n(c1=O)CCS2	-12	0.2	83*	0.7	27	9
O=C(Cn1ccc2ccccc2c1=O)NCCC(=O)Nc1ccc2c(c1)OCCO2	-7	0.9	10	0.6	40	-10
COc1ccc(/C=C2\SC(=NCc3ccccc3)N(Cc3ccccc3)C2=O)cc1OC	-11	0.3	72*	0.8	22	8
Cc1ccnc(NC(=O)CCC(=O)N(CC(=O)NC2CCCCC2)c2ccc3c(c2)OCO3)c1	nt	0.6	41	0.2	75*	nt
COC(=O)C1(Cc2ccccc2)NC(c2ccccc2C)C2C(=O)N(c3ccc4c(c3)OCO4)C(=O)C21 (stereo not drawn)	5	nt	nt	nt	nt	-12
CC(=O)c1ccc(NC(=O)c2ccc(S(=O)(=O)N3CCCC3)cc2)cc1	-12	1	0	1	1	7
CC(NC(=O)CSc1ncnc2nc[nH]c12)c1ccccc1 (stereo not drawn)	2	0.8	23	0.1	94*	-8
Cn1c(=O)c2c(nc(CN3CCN(CCO)CC3)n2Cc2cccc3ccccc23)n(C)c1=O	-7	0.6	41	0.7	35	-30
COC(=O)c1ccc(NC2(C#N)C(=O)Nc3ccccc32)cc1 (stereo not drawn)	1	0.5	52*	0.3	71*	6
O=C(Cn1cc(C(=O)c2cccs2)c2ccccc21)NC1CCCCC1	-6	0.5	55*	0.3	72*	-33
COc1cccc(C(=O)Nc2nc(-c3ccc4c(c3)OCO4)cs2)c1	-2	0.8	15	0.5	48	4
Cc1nc(N2CCN(Cc3ccc4c(c3)OCO4)CC2)nc2c1C(=O)CC(c1ccco1)C2 (stereo not drawn)	2	0.3	73*	0.1	88*	6
c1ccc(-n2cnc3cc(NCc4ccccn4)ccc32)cc1	-5	0.2	85*	0.3	74*	12
CCn1c2ccccc2c2cc(N=C3SC(CC(=O)Nc4ccccc4)C(=O)N3C)ccc21 (stereo not drawn)	-14	0.6	37	0.1	87*	-10
CCOC(=O)c1cnn(-c2nc(SC)nc3sc4c(c23)CCC4)c1N	-11	0.9	5	0.9	10	19
Cc1c(Cl)cccc1NC(=O)CN1CCC(C(O)(c2ccccc2)c2ccccc2)CC1	-9	1	1	0.3	70*	-13
COC(=O)c1cccc(CSc2nnc(-c3ccco3)n2-c2ccccc2)c1	nt	0.8	16	0.3	68*	nt
Nc1c(C(=O)Nc2ccccc2)sc2nc3c(c(-c4ccco4)c12)CCCC3	-16	0.9	14	0.6	36	13
CCOc1ccc(NC(=O)N(CCN(C)C)C(C)c2ccncc2)cc1 (stereo not drawn)	-15	0.8	19	0.9	14	-8
SMILES	PLK1 kinase inh	CYP2C19 act	CYP2C19 inhib	CYP2C9 act	CYP2C9 inh	PLK1 PBD inh
CC(=O)Nc1ccc(NC(=O)CC2Nc3cccc4cccc(c34)NC2=O)cc1 (stereo not drawn)	2	1	0	0.4	63*	-27
c1cnn(-c2nc(N3CCOCC3)nc(N3CCOCC3)n2)c1	-5	1.1	-12	0.5	53*	-9
Cc1c(-c2ccc(F)cc2)nc(N)c(C#N)c1-c1cccs1	-16	1.1	-6	1	-1	-12
CCOc1ccc(C2=Cc3cc(OC)c(OC)cc3C(=C(Cl)Cl)O2)cc1	7	0.9	10	0.8	21	13
O=C(NCC(c1cccnc1)N1CCN(c2ccccc2F)CC1)c1ccccc1 (stereo not drawn)	nt	0.5	52*	0.7	31	nt
CC1(C)CC(=O)c2cc(C(=O)NCc3ccco3)c(=O)n(-c3ccccc3)c2C1	-12	0.9	9	1.1	-5	-15
Cc1ccccc1NC(=O)Cn1nc(-c2ccccc2)nc1-c1ccccc1	-12	0.7	31	0.4	56*	-13
Cc1ccc(CC2CC(=O)N(c3ccncc3)C2=O)cc1 (stereo not drawn)	-12	0.1	94*	0.4	57*	25
CSC(=NC#N)N1CCN(c2cccc(Cl)c2)CC1	-13	0	95*	0.7	33	-6
O=C(c1ccc(-c2ccccc2)cc1)N1CCCC1	-4	0.9	7	0.9	8	-13
O=C1c2ccccc2C(O)N1Cc1ccco1 (stereo not drawn)	nt	1.1	-6	1	-2	nt
O=C(CSCc1ccc([N+](=O)[O-])cc1)NN=C1CCCCCC1	-6	nt	nt	nt	nt	-7
COc1ccc(-c2cc(C(=O)N/N=C/c3ccc4c(c3)OCO4)c3ccccc3n2)c(OC)c1	-11	0.3	66*	0.1	88*	-7
CCOc1ccc(Br)cc1S(=O)(=O)Nc1nc(CN2CCOCC2)nc2sc(C)c(C)c12	-13	0.8	17	0.7	30	-1
Clc1ccc(-c2nn3c(-c4ccccn4)nnc3s2)c(Cl)c1	nt	0.7	35	0.7	29	nt
Cc1cc(Br)ccc1NC(=O)CNC(=O)CN1C(=O)NC2(CCCCCC2)C1=O	-6	1.1	-7	1.1	-10	15
CCn1c2ccccc2c2cc(C3N=C(N)Nc4nc5ccccc5n43)ccc21 (stereo not drawn)	-3	0.9	7	1.1	-7	-10
CCOC(=O)c1cc(-c2ccccc2)sc1NC(=S)Nc1cccc(C)n1	-11	1	4	0.9	6	28
Cc1ccc(C(=O)C(OC(=O)CN2C(=O)c3ccccc3C2=O)c2ccccc2)cc1 (stereo not drawn)	-15	0.6	44	0.8	18	16
O=C(NCCCn1ccnc1)c1cc(-c2ccc(Cl)cc2)nc2ccccc12	-5	0.1	90*	0	98*	-36
O=C(Nc1ccccc1)N(Cc1ccccc1)Cc1ccccc1	-8	1	3	0.7	28	2
CCOc1ccc(CCN2C(=O)C3C4C=CC(C4)C3C2=O)cc1OCC (stereo not drawn)	-17	0.5	53*	0.9	9	-5
CCOc1ccc(N(CC(=O)OC)S(=O)(=O)c2ccc(OC)c(OC)c2)cc1	1	0.4	64*	0.5	55*	-9
O=C(CSc1nnnn1-c1ccc(F)cc1)NC1CCCCC1	-7	0.7	30	1	-4	-6
CC1(C)Cc2c(C#N)c(OCC(=O)c3ccccc3)nc(-c3ccoc3)c2CO1	-1	0.9	13	1	5	-2
